# Results reported in PubChem BioAssay (NCATS).
# A number with no mark means an inactive call. The rule behind the calls is not given here.
# System: HIV-1 nucleocapsid protein NCp7 (binding to TG oligonucleotide)
# Experiment: HIV Nucleocapsid (AID 346);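 note: potency is for inhibitors that block NC binding and lower polarization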
# Conditions: HIV-1 NC / fluorescein-TGTGTGTG probe, fluorescence polarization
# Outline: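 Fluorescence polarization binding of 100 nM HIV-1 NC to 10 nM fluorescein-labelled TG4xF oligonucleotide. Buffer was Hepes pH 7.5 with 250mM NaCl, 1uM ZnCl2, TCEP and 2-mercaptoethanol. Compounds were incubated 1 hr at room temperature before the read.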
# Potency is the fitted concentration of half-maximal effect.
row,Structure (SMILES),Potency [µM]
1,O=C(c1ccco1)N1CCC2(CC1)CN(c1ccccn1)C2,> 20
2,N#Cc1cccc(NC(=O)N2CC[C@@]3(CCCN(C(=O)c4cc(C(F)(F)F)cc(C(F)(F)F)c4)C3)C2)c1,> 20
3,CC(=O)NCCNc1nc(-c2ccccc2Cl)nc2ccccc12,> 20
4,COc1ccc(NC(=O)N2CCC3(CC2)CCN(S(=O)(=O)c2ccccc2)CC3)cc1,> 20
5,N#Cc1cccc(-c2ccc3ncnc(NC4CCNCC4)c3c2)c1,> 20
6,COc1ccc(-c2nc3cnc(Oc4cccc(Cl)c4)nc3n(CCC#N)c2=O)cc1,> 20
7,c1ccc(CNc2ccnc(-c3ccc4c(c3)OCO4)n2)cc1,> 20
8,COc1ccccc1CN1CC[C@@]2(CCCN(C(C)=O)C2)C1,> 20
9,CCNc1ncc2nc(-c3cc(F)cc(F)c3)c(=O)n(CCC#N)c2n1,19.8
10,N#Cc1ccccc1-c1ccc2ncnc(NCCN3CCOCC3)c2c1,> 20
11,CC(=O)N1CCC2(CCN(Cc3cc(C(F)(F)F)cc(C(F)(F)F)c3)CC2)CC1,> 20
12,O=C(c1cnccn1)N1CCC2(CC1)CCN(c1ccccc1)CC2,> 20
13,N#Cc1cccc(-c2nc(N3CCNCC3)c3ccccc3n2)c1,> 20
14,COc1ccc(Oc2ncc3nc(-c4cc(F)cc(F)c4)c(=O)n(C4CC4)c3n2)cc1,> 20
15,COc1ccc(C(=O)N2CCC3(CCCN(Cc4ccccc4OC)C3)CC2)cc1,> 20
16,FC(F)(F)c1ccccc1-c1ccc2ncnc(N3CCOCC3)c2c1,> 20
17,CN(C)c1ncc2nc(-c3ccc(Cl)cc3)c(=O)n(-c3ccccc3)c2n1,> 4
18,O=C(Nc1cccc(F)c1)N1CCCC2(CCN(S(=O)(=O)c3ccccc3)CC2)C1,> 20
19,c1ccc2c(NCCN3CCOCC3)nc(-c3ccoc3)nc2c1,> 20
20,COc1cccc(Cn2c(=O)cnc3cnc(Oc4ccccc4)nc32)c1,> 4

row,Structure (SMILES),Potency [µM]
1,c1ccc(Nc2nc(-c3cccnc3)nc3ccccc23)cc1,> 20
2,CC(C)CN1CC[C@@]2(CCCN(S(=O)(=O)c3ccccc3)C2)C1,> 20
3,O=C(c1cc(C(F)(F)F)cc(C(F)(F)F)c1)N1CCC2(CC1)CCN(c1ncccn1)CC2,> 20
4,COc1cccc(Nc2ncc3nc(CCc4ccccc4)c(=O)n(C)c3n2)c1,> 4
5,O=C(c1ccncc1)N1CCC[C@@]2(CCN(c3ncccn3)C2)C1,> 20
6,COc1ncc2nc(-c3cn(C)c4ccccc34)c(=O)n(Cc3ccc(F)cc3)c2n1,> 20
7,Cc1noc(C)c1C(=O)N1CCC[C@@]2(CCN(C(=O)Nc3ccccc3)C2)C1,> 20
8,CN(C)Cc1ccccc1-c1nccc(NCc2cccs2)n1,> 20
9,CNc1nc(-c2ccccc2OC)nc2ccccc12,> 20
10,CN1CCCC2(CCN(C(=O)c3cccn3C)CC2)C1,> 20
11,O=c1c(-c2cccc(F)c2)nc2cncnc2n1Cc1ccccc1,> 20
12,COc1ccc(-c2nc3cnc(OC)nc3n(-c3ccccc3)c2=O)cc1,> 20
13,O=c1c(-c2cccs2)nc2cnc(N3CCOCC3)nc2n1CCc1ccccc1,> 20
14,CNc1ncncc1-c1ccccc1C(F)(F)F,> 20
15,COc1cccc(-c2cncnc2NCCc2c[nH]c3ccc(OC)cc23)c1,> 20
16,O=C(c1cnccn1)N1CCC2(CC1)CN(c1ccccc1)C2,> 20
17,COc1ccc2[nH]cc(CCNc3cc(-c4ccc(C(=O)N(C)C)cc4)ncn3)c2c1,> 20
18,Cc1noc(C)c1C(=O)N1CCC2(CC1)CCN(C(c1ccccc1)c1ccccc1)CC2,> 20
19,COc1cccc(-c2nccc(NC3CCNCC3)n2)c1,> 20
20,COc1ccc(CNc2ncncc2-c2ccccc2Cl)c(OC)c1,> 20
